Potency and affinity values are given separately. Activity calls are given as the source filed them.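 How the source made its calls: active means cytotoxic signal drop whose half-maximal concentration is at most twice the top valid dose; inconclusive means flat drop between 30% and 70%, or poor fit; inactive means the rest.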

From PubChem BioAssay AID743318 (Broad Institute, 2014) come the findings set out here.

The nature of this assay: A549 cell cytotoxicity, dose response, cytotoxicity control, plate reader, dry powder, set 7 (AID 743318). The conditions noted are these: A549 viability, CellTiter-Glo ATP luminescence, 72 h; series mostly up to 26 µM. On the technique in general: ATP-based viability assays read luminescence as a measure of living cells.
As for `Cc1ccc(C(C)C)c(OCCn2c(CO)nc3ccccc32)c1`, the compound was called inactive. In the case of `O=c1[nH]c2ccccc2n1CCOc1ccccc1`, the compound was called inactive. Consider `Cc1ccccc1OCCn1c(=S)[nH]c2ccccc21`, for which the result was inactive. `CCOc1ccc(OCCn2c(=S)[nH]c3ccccc32)cc1`: the outcome was inactive. `Cc1ccc(OCCn2cnc3ccccc32)c(C(C)C)c1`: the compound was called inactive. Take `Cc1ccc(C(C)C)c(OCCn2c(=S)[nH]c3c(Cl)cccc32)c1`: the outcome was inactive. Take `Cc1ccc(C(C)C)c(OCCn2c(=S)[nH]c3ccccc32)c1`: the compound was called inactive.

Consider `CC(C)c1ccccc1NCCn1c(=S)[nH]c2ccccc21`, for which the outcome was inactive. The same measure for `S=c1[nH]c2cc(Cl)ccc2n1CCOc1ccccc1`: “inactive”.

With `S=c1[nH]c2cccc(Cl)c2n1CCOc1ccccc1`, the outcome was inactive. Turning to `S=c1[nH]c2ccccc2n1CCOc1ccccc1`, the result was inactive.

With `Cc1ccc(C)c(OCCn2c(=S)[nH]c3ccccc32)c1`, the result was inactive. For `COc1ccc(OCCn2c(=S)[nH]c3ccccc32)cc1`, the compound was called inactive. Then `CC(C)(C)c1ccc(OCCn2c(=S)[nH]c3ccccc32)cc1`, with “inactive”. As for `Fc1ccc(OCCn2c(=S)[nH]c3ccccc32)cc1`, the call was inactive. Turning to `Cc1cccc(OCCn2c(=S)[nH]c3c(F)cccc32)c1`, the result was inactive.

As for `Cc1ccc(C(C)C)c(OCCn2c(=S)[nH]c3ccc(F)cc32)c1`, the result was inactive. `Cc1cccc(OCCn2c(=S)[nH]c3cc(F)ccc32)c1`: the outcome was inactive. Take `CC(C)(C)c1ccc(OCCn2cnc3ccccc32)cc1`: the outcome was inactive. In the case of `S=c1[nH]c2ccccc2n1CCOc1ccc(Cl)cc1`, the compound was called inactive. Take `Cc1ccc(OCCn2c(SCCO)nc3ccccc32)c(C(C)C)c1`: the outcome was inactive.

Consider `Fc1ccc2c(c1)[nH]c(=S)n2CCOc1ccccc1`, for which the compound was classed as inactive. Turning to `Cc1cccc2[nH]c(=S)n(CCOc3ccccc3)c12`, the compound was called inactive. Then `Cc1ccc(C(C)C)c(OCCn2c(=S)[nH]c3c(C)cccc32)c1`, with “inactive”; and `Cc1ccc(OCCn2c(=S)[nH]c3ccccc32)cc1`, with “inactive”.
